The values below come from the supplement of paper PMC10849652.

The full data set covers some 7,900 targets. This sample favours those with a hit. About 0.6% of all pairs of compound and target were hits. Unmarked numbers belong to inactive results.

Sequence of UniProt Q8TBZ6 (Q8TBZ6 whole entry, looked up): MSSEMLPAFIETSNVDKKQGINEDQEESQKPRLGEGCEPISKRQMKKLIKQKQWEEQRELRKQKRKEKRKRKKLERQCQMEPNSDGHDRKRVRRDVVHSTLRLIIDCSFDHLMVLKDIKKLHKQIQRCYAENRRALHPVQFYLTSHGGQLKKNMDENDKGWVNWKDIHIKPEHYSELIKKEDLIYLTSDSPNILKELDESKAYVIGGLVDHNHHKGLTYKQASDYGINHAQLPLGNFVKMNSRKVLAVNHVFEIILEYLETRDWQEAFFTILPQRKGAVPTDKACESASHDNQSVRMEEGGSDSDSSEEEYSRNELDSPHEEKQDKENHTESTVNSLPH
Sequence of UniProt O95857 (O95857 whole entry, looked up): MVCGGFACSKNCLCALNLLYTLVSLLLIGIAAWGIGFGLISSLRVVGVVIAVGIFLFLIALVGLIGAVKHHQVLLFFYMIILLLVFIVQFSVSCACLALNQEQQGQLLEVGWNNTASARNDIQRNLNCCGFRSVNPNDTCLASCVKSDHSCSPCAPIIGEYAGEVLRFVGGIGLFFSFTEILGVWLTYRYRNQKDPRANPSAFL
Sequence of UniProt Q86XT9 (Q86XT9 whole entry, looked up): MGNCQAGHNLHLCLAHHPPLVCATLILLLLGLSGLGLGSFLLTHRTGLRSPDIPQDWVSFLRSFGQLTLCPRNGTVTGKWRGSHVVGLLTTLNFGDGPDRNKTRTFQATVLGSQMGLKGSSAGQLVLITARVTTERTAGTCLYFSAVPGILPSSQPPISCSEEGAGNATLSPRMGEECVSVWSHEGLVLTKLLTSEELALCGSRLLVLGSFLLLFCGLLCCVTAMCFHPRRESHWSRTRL
Sequence of UniProt P13010 (P13010 whole entry, looked up): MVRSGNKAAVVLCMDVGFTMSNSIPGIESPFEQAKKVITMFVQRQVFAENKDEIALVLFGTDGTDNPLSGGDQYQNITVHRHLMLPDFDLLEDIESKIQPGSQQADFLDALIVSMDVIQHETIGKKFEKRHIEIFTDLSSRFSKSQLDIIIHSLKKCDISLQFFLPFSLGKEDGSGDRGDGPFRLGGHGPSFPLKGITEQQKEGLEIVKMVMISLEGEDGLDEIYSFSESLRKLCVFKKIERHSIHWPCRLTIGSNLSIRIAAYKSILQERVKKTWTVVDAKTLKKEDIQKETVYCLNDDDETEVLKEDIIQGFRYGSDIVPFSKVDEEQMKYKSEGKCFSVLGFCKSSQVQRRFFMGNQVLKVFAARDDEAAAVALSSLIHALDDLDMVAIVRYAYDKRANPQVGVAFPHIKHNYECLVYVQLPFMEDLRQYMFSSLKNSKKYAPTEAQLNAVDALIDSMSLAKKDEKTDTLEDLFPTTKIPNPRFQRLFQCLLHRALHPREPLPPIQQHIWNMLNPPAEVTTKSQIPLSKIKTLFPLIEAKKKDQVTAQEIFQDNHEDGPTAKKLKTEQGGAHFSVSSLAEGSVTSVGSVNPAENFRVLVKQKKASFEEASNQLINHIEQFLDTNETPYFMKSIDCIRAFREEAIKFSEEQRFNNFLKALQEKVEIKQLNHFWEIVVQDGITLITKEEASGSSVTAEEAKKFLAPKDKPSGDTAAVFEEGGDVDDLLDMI
Sequence of UniProt Q99986 (Q99986 whole entry, looked up): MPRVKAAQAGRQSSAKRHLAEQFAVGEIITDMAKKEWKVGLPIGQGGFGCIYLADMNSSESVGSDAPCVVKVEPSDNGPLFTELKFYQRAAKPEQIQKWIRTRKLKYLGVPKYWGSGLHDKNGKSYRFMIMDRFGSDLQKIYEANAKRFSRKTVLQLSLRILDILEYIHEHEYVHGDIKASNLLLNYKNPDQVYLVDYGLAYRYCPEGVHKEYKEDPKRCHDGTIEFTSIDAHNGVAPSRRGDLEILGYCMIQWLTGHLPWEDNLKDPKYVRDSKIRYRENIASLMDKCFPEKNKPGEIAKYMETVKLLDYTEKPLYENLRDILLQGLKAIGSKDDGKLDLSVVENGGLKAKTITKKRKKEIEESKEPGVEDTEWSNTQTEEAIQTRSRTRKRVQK
Sequence of UniProt Q9P0T7 (Q9P0T7 whole entry, looked up): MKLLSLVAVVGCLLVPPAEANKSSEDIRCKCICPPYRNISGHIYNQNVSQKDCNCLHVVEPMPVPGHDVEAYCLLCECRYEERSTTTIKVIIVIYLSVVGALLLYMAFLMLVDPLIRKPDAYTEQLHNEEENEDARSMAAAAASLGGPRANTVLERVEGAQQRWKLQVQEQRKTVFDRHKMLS
Sequence of WASHC2C, A0A096LPC5 (A0A096LPC5 whole entry, looked up): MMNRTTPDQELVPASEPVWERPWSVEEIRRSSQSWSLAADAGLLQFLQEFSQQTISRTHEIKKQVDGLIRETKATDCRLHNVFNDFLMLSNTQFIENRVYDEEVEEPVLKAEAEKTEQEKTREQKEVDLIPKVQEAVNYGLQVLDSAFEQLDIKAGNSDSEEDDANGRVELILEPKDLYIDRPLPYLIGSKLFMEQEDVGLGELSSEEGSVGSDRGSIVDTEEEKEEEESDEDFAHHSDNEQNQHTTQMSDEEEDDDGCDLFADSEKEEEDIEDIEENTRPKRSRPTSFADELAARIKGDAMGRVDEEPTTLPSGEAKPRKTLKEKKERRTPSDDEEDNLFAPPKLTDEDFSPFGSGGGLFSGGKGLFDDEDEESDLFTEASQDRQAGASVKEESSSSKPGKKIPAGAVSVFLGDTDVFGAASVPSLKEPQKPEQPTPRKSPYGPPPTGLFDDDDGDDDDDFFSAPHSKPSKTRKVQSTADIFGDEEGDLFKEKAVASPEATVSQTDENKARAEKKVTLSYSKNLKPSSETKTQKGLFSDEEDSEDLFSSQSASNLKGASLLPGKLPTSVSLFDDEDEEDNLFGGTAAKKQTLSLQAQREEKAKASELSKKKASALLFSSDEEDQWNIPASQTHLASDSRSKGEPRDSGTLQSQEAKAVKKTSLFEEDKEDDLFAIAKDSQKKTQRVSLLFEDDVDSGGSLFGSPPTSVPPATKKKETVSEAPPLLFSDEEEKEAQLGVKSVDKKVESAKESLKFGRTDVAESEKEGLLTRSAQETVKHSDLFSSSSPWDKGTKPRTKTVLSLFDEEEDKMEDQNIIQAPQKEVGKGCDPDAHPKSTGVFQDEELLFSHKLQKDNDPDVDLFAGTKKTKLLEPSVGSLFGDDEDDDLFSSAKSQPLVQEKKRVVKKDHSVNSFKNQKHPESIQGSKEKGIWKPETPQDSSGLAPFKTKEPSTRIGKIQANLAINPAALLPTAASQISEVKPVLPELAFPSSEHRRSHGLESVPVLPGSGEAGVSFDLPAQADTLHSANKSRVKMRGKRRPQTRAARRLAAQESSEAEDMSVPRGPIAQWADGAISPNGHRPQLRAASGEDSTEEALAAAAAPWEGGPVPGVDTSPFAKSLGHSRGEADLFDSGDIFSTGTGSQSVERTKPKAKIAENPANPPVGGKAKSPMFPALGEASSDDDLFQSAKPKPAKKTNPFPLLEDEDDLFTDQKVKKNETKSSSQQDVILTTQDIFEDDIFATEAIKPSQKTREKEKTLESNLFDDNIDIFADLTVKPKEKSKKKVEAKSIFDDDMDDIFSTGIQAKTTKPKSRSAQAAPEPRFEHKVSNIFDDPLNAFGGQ
Sequence of UniProt Q9Y3C0 (Q9Y3C0 whole entry, looked up): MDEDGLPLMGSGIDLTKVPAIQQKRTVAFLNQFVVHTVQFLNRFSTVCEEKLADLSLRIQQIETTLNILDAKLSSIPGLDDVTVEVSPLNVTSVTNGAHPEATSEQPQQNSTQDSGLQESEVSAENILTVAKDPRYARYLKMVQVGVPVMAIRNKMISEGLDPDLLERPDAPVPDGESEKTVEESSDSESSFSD
Sequence of UniProt Q86UV5 (Q86UV5 whole entry, looked up): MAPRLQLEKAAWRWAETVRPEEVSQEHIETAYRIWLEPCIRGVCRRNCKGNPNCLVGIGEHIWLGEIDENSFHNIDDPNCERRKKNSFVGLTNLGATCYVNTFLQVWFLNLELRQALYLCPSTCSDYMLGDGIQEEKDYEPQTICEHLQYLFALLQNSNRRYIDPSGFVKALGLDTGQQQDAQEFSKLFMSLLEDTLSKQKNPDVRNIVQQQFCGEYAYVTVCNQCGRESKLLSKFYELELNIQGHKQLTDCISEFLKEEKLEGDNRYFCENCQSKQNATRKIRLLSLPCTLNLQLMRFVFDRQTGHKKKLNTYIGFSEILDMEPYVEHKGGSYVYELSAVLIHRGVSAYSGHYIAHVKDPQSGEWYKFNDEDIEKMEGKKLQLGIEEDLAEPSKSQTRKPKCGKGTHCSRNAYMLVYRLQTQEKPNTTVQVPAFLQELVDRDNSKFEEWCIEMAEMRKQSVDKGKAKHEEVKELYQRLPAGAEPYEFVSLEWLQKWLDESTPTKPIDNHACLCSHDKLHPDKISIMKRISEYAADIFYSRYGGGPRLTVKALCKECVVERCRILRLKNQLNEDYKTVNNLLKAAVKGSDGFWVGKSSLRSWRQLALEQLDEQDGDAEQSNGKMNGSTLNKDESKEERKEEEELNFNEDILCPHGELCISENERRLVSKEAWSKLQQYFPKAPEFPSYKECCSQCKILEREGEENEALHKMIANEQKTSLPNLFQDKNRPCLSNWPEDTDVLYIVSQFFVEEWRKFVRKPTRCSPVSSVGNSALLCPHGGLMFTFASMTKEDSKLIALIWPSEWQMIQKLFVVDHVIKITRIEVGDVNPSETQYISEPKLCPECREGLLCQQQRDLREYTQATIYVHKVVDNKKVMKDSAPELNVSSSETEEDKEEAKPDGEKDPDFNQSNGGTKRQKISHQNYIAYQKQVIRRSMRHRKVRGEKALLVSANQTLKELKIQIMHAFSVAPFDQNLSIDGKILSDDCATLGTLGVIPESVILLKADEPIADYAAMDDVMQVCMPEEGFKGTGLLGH
Sequence of UniProt Q9BTX3 (Q9BTX3 whole entry, looked up): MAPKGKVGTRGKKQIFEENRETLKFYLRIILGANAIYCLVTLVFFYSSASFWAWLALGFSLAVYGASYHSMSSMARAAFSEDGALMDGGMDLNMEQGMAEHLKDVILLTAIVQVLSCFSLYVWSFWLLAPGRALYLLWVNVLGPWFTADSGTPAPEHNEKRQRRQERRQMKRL

Compound in this experiment: Cc1sc2c(c1C)C(c1ccc(Cl)cc1)=N[C@@H](CC(=O)OC(C)(C)C)c1nnc(C)n1-2
As to the kind of experiment: log2 fold change, soluble protein after heating vs DMSO (PISA); higher = thermal stabilisation; K562 cells, 10 uM, 30 min; active = over 0.2 and 3.5 SD of the protein, either way, in both replicates (recomputed). The method, boiled down:
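K562 cells at 2×10^6 cells/mL were exposed to 10 μM compound for 30 min, then aliquots were heated for 3 min across 48°C-58°C, pooled, and extracted in PBS containing 0.5% NP-40 at 4°C. The supernatant after 21,000xg for 90 min was taken as soluble protein and measured by TMTpro 16plex LC-MS/MS with channel sums equalised. Thermal stability is reported relative to control samples, with values from duplicates. Fold changes are given on a log2 scale.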
As to TSPAN13 (UniProt O95857), the log2 fold change was 0.076. In the case of WASHC3 (UniProt Q9Y3C0), the log2 fold change is -0.001. With TMEM9 (UniProt Q9P0T7), the log2 fold change is -0.027. To TMEM219 (UniProt Q86XT9) belongs 0.016; to TRMT10A (UniProt Q8TBZ6), -0.033; to WDR41 (UniProt Q9HAD4), -0.03.

Turning to USP48 isoform 8 (UniProt Q86UV5), the log2 fold change was -0.012. To TMEM208 (UniProt Q9BTX3) belongs -0.14; to XRCC5 (UniProt P13010), 0. Consider WASHC2C, A0A096LPC5, for which the log2 fold change was 0.027. Next, VPS52 (UniProt Q8N1B4): -0.057; WDR18 (UniProt Q9BV38): -0.037; VRK1 (UniProt Q99986): -0.019.
